Assay results: the supplement of paper PMC11150407
The whole screen tested about 2,100 compounds, of which about 180 (8.6%) showed an effect of 50% or more. The sample holds strong results, similar compounds and a random draw of the others, so the mix is not that of the screen.

Each molecule was assayed on MOLM1 and UCSD/AML1 (averaged) (assay: cell viability relative to DMSO control (POC); higher = less growth inhibition). Details: 1 µM; 72 h.
Protocol: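 Primary viability screen in the 3q26 EVI1-high AML cell lines MOLM1 and UCSD/AML1 (1.5e3 cells/well, 384-well), compounds at 1 uM for 72 h. ATP CellTiter-Glo read-out given as percent of viable cells over DMSO control (POC), averaged over duplicates. DMSO was the negative control and 5 uM etoposide the positive control. This mapping covers the MicroSource Spectrum and Selleck anticancer libraries (drug names).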
Molecule `O=c1[nH]c2ccccc2n1C1CCN(CCCC(c2ccc(F)cc2)c2ccc(F)cc2)CC1` has a cell viability of 94.7%.
`COc1cc2c(cc1OC)[C@@H]1C(=O)c3ccc4c(c3O[C@@H]1CO2)CC(C(C)C)O4` (stereo partly specified) was tested, and the cell viability was 77.8%.
In the case of `CC(=O)O[C@@H]1C[C@@]2(C)[C@H](c3ccoc3)C[C@H]3O[C@]32[C@]2(C)C(=O)C(O)=C3C(C)(C)C(=O)C=C[C@]3(C)[C@@H]12`, the cell viability was 19.3%.
With `COc1cc2ccc(=O)oc2c2ccoc12` the cell viability was 104%.
`CC1(C)N([O-])[N+](=O)C1(C)Br` (stereo unspecified) showed a cell viability of 109%.
`C[C@@H]1O[C@@H](O[C@@H]2C=C3CC[C@@H]4[C@H](CC[C@]5(C)[C@@H](c6ccc(=O)oc6)CC[C@]45O)[C@@]3(C)CC2)[C@H](O)[C@H](O)[C@H]1O` gave a cell viability of 2.01%.
Work on `C=CCc1ccc(OC)cc1` yielded a cell viability of 107%.
In the case of `CC1(C)C(=O)C=C[C@@]2(C)C1=C(O)C(=O)[C@]1(C)[C@@H]2CC[C@@]2(C)[C@H](c3ccoc3)C[C@H]3O[C@]321`, the cell viability was 85.9%.
With `O=c1ccc2c(O)c3ccoc3cc2o1` the cell viability was 91.2%.
With `CO[C@H]1C[C@H](O[C@H]2CC[C@]3(C=O)[C@H]4CC[C@]5(C)[C@@H](C6=CC(=O)OC6)CC[C@]5(O)[C@@H]4CC[C@]3(O)C2)O[C@H](C)[C@H]1O` the cell viability was 3.81%.
In the case of `CC[C@@H](C)C(=O)O[C@H]1[C@H](O)[C@H]2[C@@H](CN3C[C@@H](C)CC[C@H]3[C@@]2(C)O)[C@@H]2C[C@]34O[C@]5(O)[C@@H](OC(=O)[C@@](C)(O)CC)CC[C@@]3(C)[C@@H]5[C@@H](OC(C)=O)[C@@H](OC(C)=O)[C@H]4[C@@]21O`, the cell viability was 89.1%.
`C[C@]12CC[C@H](O)C[C@H]1CC[C@@H]1[C@@H]2C[C@@H](O)[C@]2(C)[C@@H](C3=CC(=O)OC3)CC[C@]12O` showed a cell viability of 18.7%.
In the case of `CC[C@@H](C(=O)[C@@H](C)[C@@H](O)[C@H](C)[C@@H]1O[C@@H]([C@@H](CC)C(=O)O)CC[C@@H]1C)[C@H]1O[C@]2(C=C[C@@H](O)[C@]3(CC[C@@](C)([C@H]4CC[C@](O)(CC)[C@H](C)O4)O3)O2)[C@H](C)C[C@@H]1C`, the cell viability was 20.9%.
`CN1CCc2cc3c(cc2C1O)OCO3` (stereo unspecified) was tested, and the cell viability was 102%.
`COc1cc2c(cc1O)C[C@H]1c3c(cc(O)c(OC)c3-2)CCN1C` was tested, and the cell viability was 99%.
Work on `C[C@H](N)[C@H](O)c1ccc(O)c(O)c1` yielded a cell viability of 105%.
With `N#C/C(=C\c1cccc(O)c1)C(=O)O` [alpha-CYANO-3-HYDROXYCINNAMIC ACID] the cell viability was 94.3%.
For `CC(=O)[C@H]1CC[C@H]2[C@@H]3CC[C@H]4C[C@H](O)CC[C@]4(C)[C@H]3CC[C@]12C`, the cell viability was 87.7%.
`CC(=O)OC1CCC23C(=O)OC45CCC(C6=CC(=O)OC6)C4(C)CCC2C5CCC3(O)C1` (stereo unspecified) gave a cell viability of 5.23%.
For `COc1cc([C@@H]2c3cc4c(cc3[C@H](O)[C@H]3COC(=O)[C@H]23)OCO4)cc(OC)c1OC`, the cell viability was 6.17%.
`C[C@@]12C(=O)OC(=O)[C@]1(C)[C@H]1CC[C@@H]2O1` showed a cell viability of 101%.
With `O=C(O)CCC1NCC2CC1CN1CCCCC21` (stereo unspecified) the cell viability was 93.6%.
`O=C(NC(=O)c1c(F)cccc1F)Nc1ccc(Cl)cc1` showed a cell viability of 118%.
`CC[C@@H](C(=O)[C@@H](C)[C@@H](O)[C@H](C)[C@@H]1O[C@@H]([C@@H](CC)C(=O)O)CC[C@@H]1C)[C@H]1O[C@]2(C=C[C@@H](O)[C@]3(CC[C@@](C)([C@H]4CC[C@](O)(CC)[C@H](C)O4)O3)O2)[C@H](C)C[C@@H]1C` [Salinomycin (Procoxacin)] gave a cell viability of 68.4%.
For `CC[C@@]1(O)C(=O)OCc2c1cc1n(c2=O)Cc2cc3ccccc3nc2-1`, the cell viability was 1.42%.
In the case of `O=[N+]([O-])O[C@@H]1CO[C@H]2[C@@H]1OC[C@@H]2O`, the cell viability was 98.1%.
`O=C1C=CC(=O)c2ccccc21` showed a cell viability of 89.5%.
`COc1ccc(CCN2CCC(Nc3nc4ccccc4n3Cc3ccc(F)cc3)CC2)cc1` was tested, and the cell viability was 95.2%.
With `C/C=C(/C)C(=O)O[C@H]1CC[C@@]2(C)[C@@H]3CC[C@H]4[C@]5(O)C[C@H](O)[C@@]6(O)[C@@H](CN7C[C@@H](C)CC[C@H]7[C@@]6(C)O)[C@]5(O)C[C@@]42O[C@]13O` the cell viability was 94.9%.
With `CC(C)=CCCC1(C)C=Cc2c(O)c3c(c(CC=C(C)C)c2O1)OC12C(CC4CC1C(C)(C)OC2(C/C=C(/C)C(=O)O)C4O)C3=O` (stereo unspecified) the cell viability was 94.1%.
With `C/C=C/c1ccc2c(c1)OCO2` the cell viability was 108%.
In the case of `C[C@@H]1CC[C@]2(NC1)O[C@H]1C[C@H]3[C@@H]4CC=C5C[C@@H](O)CC[C@]5(C)[C@H]4CC[C@]3(C)[C@H]1[C@@H]2C`, the cell viability was 94.1%.
For `CC(C)(C)C(=O)C(Oc1ccc(Cl)cc1)n1cncn1` (stereo unspecified), the cell viability was 99.8%.
In the case of `CC(=O)O[C@@H]1C[C@H]2C(C)(C)C(=O)C=C[C@]2(C)[C@H]2CC[C@]3(C)C(=CC(=O)O[C@H]3c3ccoc3)[C@@]21C`, the cell viability was 75.1%.
In the case of `CC(C)c1ccc2c(c1O)CC[C@H]1C3=C(CC[C@]21C)C(=O)OC3`, the cell viability was 89.3%.
`Cc1ncc(CNC(=O)N(CCCl)N=O)c(N)n1` was tested, and the cell viability was 111%.
With `CNC(=O)Oc1cccc2c1OC(C)(C)C2` the cell viability was 85.3%.
Molecule `O=C([O-])c1ccccc1-c1c2cc(Br)c(=O)cc-2oc2[c]([Hg+])c([O-])c(Br)cc12.[Na+].[Na+].[OH-]` has a cell viability of 87.1%.
`COC(=O)[C@@H]1C[C@H](OC(C)=O)C(=O)[C@H]2[C@@]1(C)CC[C@H]1C(=O)O[C@H](c3ccoc3)C[C@]21C` gave a cell viability of 104%.
In the case of `CN(CC[C@H](N)CC(=O)N[C@H]1C=C[C@H](n2ccc(N)nc2=O)O[C@@H]1C(=O)O)C(=N)N`, the cell viability was 114%.
`CC(C)N(CCC(C(N)=O)(c1ccccc1)c1ccccn1)C(C)C` (stereo unspecified) was tested, and the cell viability was 113%.
`COc1ccc(C[C@H]2NC[C@H](O)[C@H]2OC(C)=O)cc1` gave a cell viability of 3.59%.
In the case of `C[N+]12CC[C@@]34c5ccccc5N5C(=O)C[C@@H]6OCC=C(C1)[C@H](C[C@@H]32)[C@@H]6[C@H]54` (stereo partly specified), the cell viability was 102%.
Work on `C=CCC1(C(C)CCC)C(=O)NC(=S)NC1=O` (stereo unspecified) yielded a cell viability of 89.9%.
With `CO[C@H]1[C@H](O)[C@H](O[C@H]2CC[C@@]3(C=O)[C@H](CC[C@@H]4[C@@H]3CC[C@]3(C)[C@@H](C5=CC(=O)OC5)CC[C@]43O)C2)O[C@@H](C)[C@@H]1O` the cell viability was 1.75%.
Molecule `C[C@]12CC[C@H](O)C[C@H]1CC[C@@H]1[C@@H]2CC[C@]2(C)[C@@H](C3=CC(=O)OC3)[C@@H](O)C[C@]12O` has a cell viability of 99.6%.
Work on `C[C@H]1CC[C@]2(NC1)O[C@H]1C[C@H]3[C@@H]4CC[C@H]5C[C@@H](O[C@@H]6O[C@H](CO)[C@H](O[C@@H]7O[C@H](CO)[C@@H](O)[C@H](O[C@@H]8OC[C@@H](O)[C@H](O)[C@H]8O)[C@H]7O[C@@H]7O[C@H](CO)[C@@H](O)[C@H](O)[C@H]7O)[C@H](O)[C@H]6O)CC[C@]5(C)[C@H]4CC[C@]3(C)[C@H]1[C@@H]2C` yielded a cell viability of 65.2%.
Molecule `C#CCN(C)[C@H](C)Cc1ccccc1` has a cell viability of 84.3%.
`CC(C)[C@]12O[C@H]1[C@@H]1O[C@]13[C@]1(O[C@H]1C[C@H]1C4=C(CC[C@@]13C)C(=O)OC4)[C@@H]2O` [Triptolide] showed a cell viability of 2.21%.
`C[C@]12CC[C@H](O)C[C@@H]1CC[C@@H]1[C@@H]2CC[C@]2(C)C(=O)CC[C@@H]12` showed a cell viability of 98.7%.
In the case of `CC(=O)O[C@H]1C[C@H](O[C@H]2[C@@H](O)C[C@H](O[C@H]3[C@@H](O)C[C@H](O[C@H]4CC[C@@]5(C)[C@H](CC[C@@H]6[C@@H]5C[C@@H](O)[C@]5(C)[C@@H](C7=CC(=O)OC7)CC[C@]65O)C4)O[C@@H]3C)O[C@@H]2C)O[C@H](C)[C@H]1O[C@@H]1O[C@H](CO)[C@@H](O)[C@H](O)[C@H]1O`, the cell viability was 3.89%.
